Source: PubChem (National Center for Advancing Translational Sciences (NCATS))
Shown are actives, neighbours in structure and some others; about 6.5% of the full set was active somewhere.
FMDV antiviral = High Throughput Screening for Foot and Mouth Disease Virus Antivirals | Potency, µM (highest dose often 57.9 µM), inactives show top-dose activity change, negative = inhibition, usual class: inhibitors | actives 1.2% (n = 410,000) | FMDV antiviral cell-based qHTS; calls by dose curve; tested in HEK293T cells; also: read-out not given here; potency is read from the fitted curve at half-maximal effect; nearly all actives have a fitted effect of over 45% in size
VACV Venus inh = qHTS for Stage-Specific Inhibitors of Vaccinia Orthopoxvirus: Venus Reporter Primary qHTS. actives 0.46% (n = 330,000). AID 720580, 2013. Potency, µM (titrated, usually from 36.5 µM), inactives show top-dose activity change, negative = inhibition, most hits filed as inhibitors. Vaccinia virus Venus reporter expression, fluorescence; calls by dose curve; tested in A549 cells; also: potency is read from the fitted curve at half-maximal effect; nearly all actives have a fitted effect of over 30% in size
Marburg entry inh = qHTS for inhibitors of binding or entry into cells for Marburg Virus; Marburg virus pseudotyped entry inhibition, cell reporter; Potency, µM (top dose mostly 37.8 µM), without a hit: at the highest dose activity change, negative = inhibition, most hits filed as inhibitors; actives 1.8% (n = 300,000); calls by dose curve; tested in HEK293 cells; also: potency is read from the fitted curve at half-maximal effect
HCMV antiviral = qHTS Assay for inhibitors of the human cytomegalovirus (HCMV); HFF cells, HCMV-luciferase reporter, 72 h; active compounds read low; activity change, negative = inhibition, % at 57.5 µM; actives 4.5% (n = 410,000); AID 1259415, 2018; in the data active = activity change below about -60%; inconclusive = no clear call, values can overlap the other calls; inactive = above about -39%
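HFF cells seeded 16 h at 37C, treated with compounds, infected with luciferase-reporter HCMV at MOI 1 PFU/cell; luciferase read at 72 h post infection, normalized to buffer-only and Salinomycin controls.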
Lassa entry inh = qHTS for Inhibitors of binding or entry into cells for Lassa Virus. Lassa virus pseudotype entry inhibition, cell reporter. actives 1.2% (n = 300,000). AID 540256, 2011. Potency, µM (top dose mostly 37.9 µM), without a hit: at the top dose activity change, negative = inhibition, usual class: inhibitors; calls by dose curve; tested in HEK293 cells; also: potency is read from the fitted curve at half-maximal effect; nearly all actives have a fitted effect of over 50% in size
Vaccinia mCherry = qHTS for Stage-Specific Inhibitors of Vaccinia Orthopoxvirus: mCherry Reporter Primary qHTS | Potency, µM (doses to about 36.5 µM), for inactives: at the top dose activity change, negative = inhibition, usual class: inhibitors | actives 0.63% (n = 310,000) | Vaccinia virus mCherry reporter infection, fluorescence; calls by dose curve; tested in A549 cells; also: potency is read from the fitted curve at half-maximal effect; nearly all actives have a fitted effect of over 35% in size
Active calls of the source: *; i = inactive; u = inconclusive; x = not tested or not shown; ! = a repeat was not active; [ ] = dose if it differs, or a comment. % is scaled to controls: 0 for no effect and ±100 for the full control effect.

SMILES	FMDV antiviral	VACV Venus inh	Marburg entry inh	HCMV antiviral	Lassa entry inh	Vaccinia mCherry
CN(C)S(=O)(=O)n1cc(/C=C(\NC(=O)c2ccccc2F)C(=O)N2CCCCC2)c2ccccc21	-9%	-20%	x	-97*	x	u
Cc1cc(C(F)(F)F)nn1CC(=O)NC[C@H]1CCCO1	x	x	3%	x	x	x
O=C(NCc1cccc(Cl)c1)c1cccc(OC2CCN(C(=O)C3CC3)CC2)c1	16µM*	-24%	u	-70*	u	u
COc1ccc(-c2nc3c(c4c2C[C@H](c2ccccc2)OC4)CN(S(=O)(=O)c2ccc(NC(C)=O)cc2)CC3)c(C)c1	x	x	-6%[14.2 µM]	x	u	x
COCCCNCCCOc1ccc(Cl)cc1Br	-8%	x	16µM*	-5	-18%	x
CN(C)c1ccc(CNS(=O)(=O)c2ccc3[nH]c4c(c3c2)CCCCC4)cc1	3%	-8%	x	-65*	u	-15%
CCN(CC)c1ccc(/C=C2\C=Cc3ccccc32)cc1	x	-4%	x	x	x	-4%
COC(=O)c1c(OCC2CCCN(C)C2)cc(=O)n2c1CCN(Cc1ccc(OC)c(O)c1)CC2 (configuration not stated)	-6%	-3%	x	x	x	-1%
COc1cc(C2C3=C(CC(C)(C)CC3=O)NC3=C2C(=O)c2ccccc23)ccc1O (configuration not stated)	-10%	u	-4%[46.1 µM]	-26	-4%	u
O=C(C[n+]1cccc(I)c1)c1ccc(F)cc1	x	-13%	x	x	x	-7%
CCc1nc2cc(C(=O)NC3CCS(=O)(=O)C3)cc(NC(=O)c3ccccc3OC)c2n1C (configuration not stated)	-11%	-9%	x	x	x	i
CC(=O)Nc1ccc(N2C(=O)c3cccc4c(O)ccc(c34)C2=O)cc1	-15%	272%	x	u	x	i
CC(=O)n1c(Cl)c(NC(=O)CCl)c2ccccc21	32µM*	u	u	-98*	u	10µM*
COc1ccc(CC(=O)NN2C(=O)c3ccccc3C2=O)cc1	6%	-13%	2%	22	1%	-20%
O=[N+]([O-])c1ccccc1Nc1c2ccccc2nc2ccccc12	-26%	-14%	u	-62*	u	u
CN1CCN(C(=O)c2cccc(-c3cc(O)c4ncccc4c3)c2)CC1	-6%	x	x	-21	x	x
CCOC(=O)[C@@H](C)N1[C@H](C)[C@H](c2ccccc2)Oc2cc(Br)ccc2S1(=O)=O	x	x	4.4µM*	x	x	x
C#CC[N+](C)(C)CCCCCCCCCCCC	22µM*	7.9µM*	u	-98*	u	8.9µM*
CN(c1ccc(C(=O)Nc2ccc(Cl)cn2)cc1)S(=O)(=O)c1ccccc1	u	x	x	-66*	x	x
O=C(CSc1ccc(Cl)cc1)Nc1ccccc1N1CCN(C(=O)c2ccccc2)CC1	13µM*	u	u	-21	16µM*	x
CC(=O)Nc1ccc(-n2c(C)ccc2C)cc1	-4%	x	x	-36	x	x
c1cncc(CNc2ncnc3sccc23)c1	u	-3%	-10%[46.1 µM]	-13	-13%[46.1 µM]	0%
NC(N)=N/N=C/c1c(Cl)cccc1Cl	-18%	-12%	11µM*	-73*!	u	-19%
Cc1csc(SCC(=O)Nc2cccc3nsnc23)n1	-9%	u	8%	-75*	u	x
O=C(Nc1ccccc1)N[C@H]1CC[C@@]23CCCN2C(=O)CCC[C@H]3C1Cc1ccccc1 (some centres not stated)	x	x	x	-17	x	x
SMILES	FMDV antiviral	VACV Venus inh	Marburg entry inh	HCMV antiviral	Lassa entry inh	Vaccinia mCherry
CN(C)c1ccc(C(C(=O)NC2CCCCC2)N(Cc2ccco2)C(=O)c2snc(C(N)=O)c2N)cc1 (configuration not stated)	-4%	-6%	3.5µM*	-74*	13µM*	-15%
COc1ccc(/C=C/C(=O)C2CC2)cc1COc1cccc(C)c1C	u	-18%	u	25	7.1µM*	-15%
CCC(C)N(CCNC(=O)c1ccc2c(c1)NC(=O)c1ccccc1S2)C1CCCCC1 (configuration not stated)	-19%	-17%	u	0	3.2µM*	-14%
CC(C)c1ccc(-c2noc(SCC(=O)N3CCCCC3)n2)cc1	6%	-8%	x	18	u	-16%
C=CCNC(=O)c1onc(CSc2cc(C)cc(C)c2)c1C(=O)NCC=C	-26%	x	x	u	x	3.2µM*
CCOC(=O)c1c(NC(=O)CSc2nc3cc(Cl)ccc3s2)sc(C(C)=O)c1C	x	x	25%	-61*	10%	x
CCOc1ccccc1CNC(=O)c1cc2cc(S(=O)(=O)N3CCCCC3)ccc2n1C	-16%	-13%	x	31	u	-12%
Cc1cc(Br)cc2c1N(Cc1ccccc1OC(C)C)C(=O)C2=O	0%	-17%	u	-88*	u	i
CC(C)CCNc1nc(N)c([N+](=O)[O-])c(N2CCCCCC2)n1	u	x	x	-94*	x	x
N#CC1=C(N)OC2=C(C(=O)CCC2)[C@@H]1CCc1ccccc1	x	x	11%[46.1 µM]	x	x	x
Cc1cc(C)c2nc(SCC(=O)Nc3ccccc3N3CCOCC3)c(C#N)cc2c1	-9%	-9%	-13%[46.1 µM]	-17	-3%	-15%
CNc1ccccc1C(C)(C)c1cc(-c2ccc(F)cc2)no1	u	-24%	u	-85*	-14%	u
Cc1cc(C(=O)Nc2cccc(C(=O)O)c2)oc1C	u	-10%	u	34	3.5µM*	-11%
CCCCNC(=O)c1nc2ccccc2nc1-c1ccc(F)c(F)c1	x	x	x	53	x	x
CC1CCN(C(=O)Cn2cc(SCC(=O)Nc3ccccc3C(F)(F)F)c3ccccc32)CC1	u	-7%	x	-64*	-16%[46.1 µM]	6%
CNc1c(Cl)cc(/C=C2\C=Cc3ccccc32)cc1Cl	x	-3%	x	x	x	31%
CNC(=O)c1sc(N2N=C3/C(=C\c4ccccc4)CCCC3C2c2ccccc2)nc1C (configuration not stated)	32µM*	-11%	u	-28	u	-1%
CCC1CN(CC(=O)NC(C)c2c(C)nn(C)c2C)Cc2cc(OC)ccc2O1 (configuration not stated)	3%	3%	x	x	x	-7%
